Measured values published in paper PMC11006913.

target: ALX1 (Homo sapiens, UniProt Q15699 118-204, L144V); experiment: PBM; 200 nM protein, PBS; details: dsDNA, one strand shown
Sequence (Q15699 118-204 L144V): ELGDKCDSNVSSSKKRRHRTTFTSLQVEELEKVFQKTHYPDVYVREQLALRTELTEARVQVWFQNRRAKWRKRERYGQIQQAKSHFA

| Sequence | binding signal |
| --- | --- |
| TAGGATAA | 8.45 upbm affinity estimate (log intensity, higher = more binding, comparable within an allelic series) |
| AGTTAGCC | 7.87 upbm affinity estimate (log intensity, higher = more binding, comparable within an allelic series) |
| CCTTGGCG | 6.13 upbm affinity estimate (log intensity, higher = more binding, comparable within an allelic series) |
| CTGAATTC | 7.73 upbm affinity estimate (log intensity, higher = more binding, comparable within an allelic series) |
| CCGACTGC | 6.5 upbm affinity estimate (log intensity, higher = more binding, comparable within an allelic series) |
| AGCCTTCG | 6.33 upbm affinity estimate (log intensity, higher = more binding, comparable within an allelic series) |
| ATTAAGCA | 10.2 upbm affinity estimate (log intensity, higher = more binding, comparable within an allelic series) |
| CGCCTTCC | 6.24 upbm affinity estimate (log intensity, higher = more binding, comparable within an allelic series) |
| CCGAGAGC | 6.61 upbm affinity estimate (log intensity, higher = more binding, comparable within an allelic series) |
| CAAATTTG | 9.35 upbm affinity estimate (log intensity, higher = more binding, comparable within an allelic series) |
| ATTTATCG | 8.96 upbm affinity estimate (log intensity, higher = more binding, comparable within an allelic series) |
| AGCTACGA | 6.35 upbm affinity estimate (log intensity, higher = more binding, comparable within an allelic series) |
| AGTTACTG | 8.01 upbm affinity estimate (log intensity, higher = more binding, comparable within an allelic series) |
| CGACGGCG | 6.62 upbm affinity estimate (log intensity, higher = more binding, comparable within an allelic series) |
| CGGGTGAG | 6.48 upbm affinity estimate (log intensity, higher = more binding, comparable within an allelic series) |
| ACGATTAC | 8.4 upbm affinity estimate (log intensity, higher = more binding, comparable within an allelic series) |
| AACTAAGT | 8.49 upbm affinity estimate (log intensity, higher = more binding, comparable within an allelic series) |

| Sequence | binding signal |
| --- | --- |
| ATATTGTC | 8.09 upbm affinity estimate (log intensity, higher = more binding, comparable within an allelic series) |
| CGACAGGC | 6.36 upbm affinity estimate (log intensity, higher = more binding, comparable within an allelic series) |
| CTAGCTGC | 6.42 upbm affinity estimate (log intensity, higher = more binding, comparable within an allelic series) |
| CCTTGCCG | 6.69 upbm affinity estimate (log intensity, higher = more binding, comparable within an allelic series) |
| GTAGGTAA | 8.26 upbm affinity estimate (log intensity, higher = more binding, comparable within an allelic series) |
| CCGTATTA | 8.94 upbm affinity estimate (log intensity, higher = more binding, comparable within an allelic series) |
| ATTGGAAA | 8.46 upbm affinity estimate (log intensity, higher = more binding, comparable within an allelic series) |
| CTGGGCGA | 6.34 upbm affinity estimate (log intensity, higher = more binding, comparable within an allelic series) |
| ATAACTCC | 8.41 upbm affinity estimate (log intensity, higher = more binding, comparable within an allelic series) |
| ACATTTAG | 8.38 upbm affinity estimate (log intensity, higher = more binding, comparable within an allelic series) |
| GGAGAAAC | 6.41 upbm affinity estimate (log intensity, higher = more binding, comparable within an allelic series) |
| AATCCACA | 8.17 upbm affinity estimate (log intensity, higher = more binding, comparable within an allelic series) |
| AGCCACAG | 6.62 upbm affinity estimate (log intensity, higher = more binding, comparable within an allelic series) |
| CGGACGGA | 6.3 upbm affinity estimate (log intensity, higher = more binding, comparable within an allelic series) |
| CCCCCCCC | 6.17 upbm affinity estimate (log intensity, higher = more binding, comparable within an allelic series) |
| ACATAATA | 9.56 upbm affinity estimate (log intensity, higher = more binding, comparable within an allelic series) |

target: ALX3 (Homo sapiens, UniProt O95076 139-225, N203Q); experiment: PBM; 200 nM protein, PBS; details: dsDNA, one strand shown
Sequence (O95076 139-225 N203Q): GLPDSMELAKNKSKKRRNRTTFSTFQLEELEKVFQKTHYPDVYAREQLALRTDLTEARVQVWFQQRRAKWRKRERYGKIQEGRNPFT

| Sequence | binding signal |
| --- | --- |
| TAATAATA | 8.57 upbm affinity estimate (log intensity, higher = more binding, comparable within an allelic series) |
| CCACAGGG | 7.75 upbm affinity estimate (log intensity, higher = more binding, comparable within an allelic series) |
| CATAATAA | 8.54 upbm affinity estimate (log intensity, higher = more binding, comparable within an allelic series) |
| ACTTATTA | 8.57 upbm affinity estimate (log intensity, higher = more binding, comparable within an allelic series) |
| GCTTCGAC | 7.77 upbm affinity estimate (log intensity, higher = more binding, comparable within an allelic series) |
| TATAATAA | 8.61 upbm affinity estimate (log intensity, higher = more binding, comparable within an allelic series) |
| ATAATAAG | 8.64 upbm affinity estimate (log intensity, higher = more binding, comparable within an allelic series) |

target: ALX1 (Homo sapiens, UniProt Q15699 118-204, L144R); experiment: PBM; 200 nM protein, PBS; details: dsDNA, one strand shown
Sequence (Q15699 118-204 L144R): as the sequence (Q15699 118-204 L144V) above, with V27R counted along it

| Sequence | binding signal |
| --- | --- |
| TAGGATAA | 8.36 upbm affinity estimate (log intensity, higher = more binding, comparable within an allelic series) |
| AGTTAGCC | 7.7 upbm affinity estimate (log intensity, higher = more binding, comparable within an allelic series) |
| CCTTGGCG | 6.15 upbm affinity estimate (log intensity, higher = more binding, comparable within an allelic series) |
| CTGAATTC | 7.6 upbm affinity estimate (log intensity, higher = more binding, comparable within an allelic series) |
| CCGACTGC | 6.49 upbm affinity estimate (log intensity, higher = more binding, comparable within an allelic series) |
| AGCCTTCG | 6.46 upbm affinity estimate (log intensity, higher = more binding, comparable within an allelic series) |
| ATTAAGCA | 9.85 upbm affinity estimate (log intensity, higher = more binding, comparable within an allelic series) |
| CGCCTTCC | 6.38 upbm affinity estimate (log intensity, higher = more binding, comparable within an allelic series) |
| CCGAGAGC | 6.63 upbm affinity estimate (log intensity, higher = more binding, comparable within an allelic series) |
| CAAATTTG | 9 upbm affinity estimate (log intensity, higher = more binding, comparable within an allelic series) |
| ATTTATCG | 8.71 upbm affinity estimate (log intensity, higher = more binding, comparable within an allelic series) |
| AGCTACGA | 6.56 upbm affinity estimate (log intensity, higher = more binding, comparable within an allelic series) |
| AGTTACTG | 7.88 upbm affinity estimate (log intensity, higher = more binding, comparable within an allelic series) |
| CGACGGCG | 6.71 upbm affinity estimate (log intensity, higher = more binding, comparable within an allelic series) |
| CGGGTGAG | 6.58 upbm affinity estimate (log intensity, higher = more binding, comparable within an allelic series) |
| ACGATTAC | 8.26 upbm affinity estimate (log intensity, higher = more binding, comparable within an allelic series) |
| ATATTGTC | 8.02 upbm affinity estimate (log intensity, higher = more binding, comparable within an allelic series) |
| CGACAGGC | 6.36 upbm affinity estimate (log intensity, higher = more binding, comparable within an allelic series) |
| CTAGCTGC | 6.45 upbm affinity estimate (log intensity, higher = more binding, comparable within an allelic series) |
| CCTTGCCG | 6.58 upbm affinity estimate (log intensity, higher = more binding, comparable within an allelic series) |
| CCGTATTA | 8.73 upbm affinity estimate (log intensity, higher = more binding, comparable within an allelic series) |
| ATTGGAAA | 8.23 upbm affinity estimate (log intensity, higher = more binding, comparable within an allelic series) |
| CTGGGCGA | 6.37 upbm affinity estimate (log intensity, higher = more binding, comparable within an allelic series) |
| ATAACTCC | 8.38 upbm affinity estimate (log intensity, higher = more binding, comparable within an allelic series) |
| ACATTTAG | 8.16 upbm affinity estimate (log intensity, higher = more binding, comparable within an allelic series) |
| GGAGAAAC | 6.7 upbm affinity estimate (log intensity, higher = more binding, comparable within an allelic series) |
| AGCCACAG | 6.52 upbm affinity estimate (log intensity, higher = more binding, comparable within an allelic series) |
| CGGACGGA | 6.37 upbm affinity estimate (log intensity, higher = more binding, comparable within an allelic series) |
| CCCCCCCC | 6 upbm affinity estimate (log intensity, higher = more binding, comparable within an allelic series) |
| ACATAATA | 9.39 upbm affinity estimate (log intensity, higher = more binding, comparable within an allelic series) |

target: ALX1 (Homo sapiens, UniProt Q15699 118-204); experiment: PBM; 200 nM protein, PBS; details: dsDNA, one strand shown
Sequence (Q15699 118-204): as the sequence (Q15699 118-204 L144V) above, with V27L counted along it

| Sequence | binding signal |
| --- | --- |
| TAGGATAA | 8.67 upbm affinity estimate (log intensity, higher = more binding, comparable within an allelic series) |
| AGTTAGCC | 8.29 upbm affinity estimate (log intensity, higher = more binding, comparable within an allelic series) |
| CCTTGGCG | 6.14 upbm affinity estimate (log intensity, higher = more binding, comparable within an allelic series) |
| CTGAATTC | 7.82 upbm affinity estimate (log intensity, higher = more binding, comparable within an allelic series) |
| CCGACTGC | 6.52 upbm affinity estimate (log intensity, higher = more binding, comparable within an allelic series) |
| AGCCTTCG | 6.29 upbm affinity estimate (log intensity, higher = more binding, comparable within an allelic series) |
| ATTAAGCA | 10.5 upbm affinity estimate (log intensity, higher = more binding, comparable within an allelic series) |
| CGCCTTCC | 6.08 upbm affinity estimate (log intensity, higher = more binding, comparable within an allelic series) |
| CCGAGAGC | 6.63 upbm affinity estimate (log intensity, higher = more binding, comparable within an allelic series) |
| CAAATTTG | 9.69 upbm affinity estimate (log intensity, higher = more binding, comparable within an allelic series) |
| ATTTATCG | 9.21 upbm affinity estimate (log intensity, higher = more binding, comparable within an allelic series) |
| AGCTACGA | 6.35 upbm affinity estimate (log intensity, higher = more binding, comparable within an allelic series) |
| AGTTACTG | 8.32 upbm affinity estimate (log intensity, higher = more binding, comparable within an allelic series) |
| CGACGGCG | 6.56 upbm affinity estimate (log intensity, higher = more binding, comparable within an allelic series) |
| CGGGTGAG | 6.62 upbm affinity estimate (log intensity, higher = more binding, comparable within an allelic series) |
| ACGATTAC | 8.62 upbm affinity estimate (log intensity, higher = more binding, comparable within an allelic series) |
| AACTAAGT | 8.92 upbm affinity estimate (log intensity, higher = more binding, comparable within an allelic series) |

| Sequence | binding signal |
| --- | --- |
| ATATTGTC | 8 upbm affinity estimate (log intensity, higher = more binding, comparable within an allelic series) |
| CGACAGGC | 6.15 upbm affinity estimate (log intensity, higher = more binding, comparable within an allelic series) |
| CTAGCTGC | 6.31 upbm affinity estimate (log intensity, higher = more binding, comparable within an allelic series) |
| CCTTGCCG | 6.55 upbm affinity estimate (log intensity, higher = more binding, comparable within an allelic series) |
| GTAGGTAA | 8.54 upbm affinity estimate (log intensity, higher = more binding, comparable within an allelic series) |
| CCGTATTA | 9.27 upbm affinity estimate (log intensity, higher = more binding, comparable within an allelic series) |
| ATTGGAAA | 8.59 upbm affinity estimate (log intensity, higher = more binding, comparable within an allelic series) |
| CTGGGCGA | 6.87 upbm affinity estimate (log intensity, higher = more binding, comparable within an allelic series) |
| ATAACTCC | 8.38 upbm affinity estimate (log intensity, higher = more binding, comparable within an allelic series) |
| ACATTTAG | 8.56 upbm affinity estimate (log intensity, higher = more binding, comparable within an allelic series) |
| GGAGAAAC | 6.58 upbm affinity estimate (log intensity, higher = more binding, comparable within an allelic series) |
| AATCCACA | 8.4 upbm affinity estimate (log intensity, higher = more binding, comparable within an allelic series) |
| AGCCACAG | 6.67 upbm affinity estimate (log intensity, higher = more binding, comparable within an allelic series) |
| CGGACGGA | 6.28 upbm affinity estimate (log intensity, higher = more binding, comparable within an allelic series) |
| CCCCCCCC | 6.16 upbm affinity estimate (log intensity, higher = more binding, comparable within an allelic series) |
| ACATAATA | 9.89 upbm affinity estimate (log intensity, higher = more binding, comparable within an allelic series) |
